# Results as given in PubChem BioAssay (NCI).
# Values joined by “and” are separate entries in the source; they are usually repeats but may differ in a detail not shown here. Identical values can stand only once. Compounds without any hit were thinned out: in the full panel of roughly 83,000, 20% have a hit.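 Each cell line was grown in a 96-well plate and treated with one concentration of compound for 48 hours. Values below 10 were considered active.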 Active and inactive are the calls of the source.
# Tested on: BT-549 breast
# Assay: NCI-60 one-dose screen, 48 h (100 = growth as untreated, 0 = no growth, -100 = all killed)
# Details: 10 µM unless noted
row,Compound,growth
1,N#CC(C#N)=Cc1cccc(F)c1,111% (inactive)
2,O=[N+]([O-])c1ccc2scc3c4ccccc4nc-3c2c1,22.7% (inactive)
3,Cc1cc(NC(=O)NCCCOc2ccc(N3C(N)=NC(N)=NC3(C)C)cc2Cl)ccc1S(=O)(=O)F,59.9% (inactive)
4,Cn1cc(C(=O)C[n+]2ccccc2)c2ccccc21,95.3% (inactive)
5,Nc1nc(=S)nc(N)[nH]1,77.8% (inactive)
6,C[C@]12CCC(=O)C[C@@H]1CC[C@@H]1[C@@H]2CC[C@]2(C)[C@@H](OC(=O)N(CCCl)N=O)CC[C@@H]12,32.9% (inactive)
7,NC1CN2CCC1CC2 (configuration not stated),95% (inactive)
8,O=C(O)C1C(C(=O)O)C2(Cl)C(Cl)=C(Cl)C1(Cl)C2(Cl)Cl (configuration not stated),104% (inactive) and 107% (inactive)
9,O=C1NC(=O)C(=C/C=C/c2ccccc2)C(=O)N1,36.6% (inactive)
10,c1ccc(CCN2CCCCC2)nc1,99.8% (inactive)
11,O=[N+]([O-])c1cc(Br)c(O)c(Br)c1,121% (inactive)
12,Cc1cc(Br)c([N+](=O)[O-])cc1[N+](=O)[O-],106% (inactive)
13,C[C@]12CC[C@@H](OC(=O)N(CCCl)N=O)C[C@@H]1CC[C@@H]1[C@@H]2CC[C@]2(C)C(=O)CC[C@@H]12,76.8% (inactive)
14,CCOC(=O)C1C(C=C(C)C)C1(C)C (configuration not stated),104% (inactive)
15,N[C@@H](CCC(=O)CCl)C(=O)O,108% [20 µM] (inactive)
16,Oc1ccc(O)c(Cl)c1,66.3% (inactive) and 96.1% (inactive)
17,CC(C)c1cccc(C(C)C)c1O,104% (inactive) and 97.8% (inactive)
